PubChem BioAssay (NCI)
About 79,000 compounds went through this panel and 15% of them were active in at least one assay; those are over-represented in the sample as a whole. Active and inactive are the calls of the source. Rule as the data show it: active = growth inhibition above about 70%; inactive = the rest.

What was measured:
[1] = NCI Yeast Anticancer Drug Screen. Data for the mec2-1 strain (AID 157); conditions: S. cerevisiae mec2-1 strain, stronger effect = higher value
Procedure, shortened: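 Using mec2-1 yeast: add compound, measure growth, express inhibition versus vehicle-treated cultures.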

[2] = NCI Yeast Anticancer Drug Screen. Data for the rad14 strain (AID 159);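 also: 0% = growth of vehicle-treated control cultures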; conditions: S. cerevisiae rad14 strain growth inhibition, stronger effect = higher value
Procedure, shortened: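 Test compounds were applied to a repair-deficient yeast strain. Its growth was then compared with that of cultures given vehicle alone, and inhibition was expressed relative to those controls.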

[3] = NCI Yeast Anticancer Drug Screen. Data for the sgs1 mgt1 strain (AID 161);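 also: 0% = growth of cultures given vehicle only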; conditions: S. cerevisiae sgs1 mgt1 strain, stronger effect = higher value
Procedure, shortened: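 Percent growth inhibition was derived by comparing compound-exposed mutant yeast with vehicle-exposed cultures. The strain carries alterations in DNA damage repair.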

[4] = NCI Yeast Anticancer Drug Screen. Data for the CLN2oe strain (AID 163);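 also: 0% = growth of vehicle-only control cultures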; conditions: S. cerevisiae CLN2oe strain, stronger effect = higher value
Procedure, shortened: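 Whole-cell yeast growth assay. A strain engineered for altered cell-cycle control received compound, and inhibition relative to vehicle-treated cultures was recorded.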

[5] = NCI Yeast Anticancer Drug Screen. Data for the cln2 rad14 strain (AID 165);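 also: 0% = growth equal to vehicle treated cultures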; conditions: S. cerevisiae cln2 rad14 strain, stronger effect = higher value
Procedure, shortened: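 Yeast strain cln2 rad14, bearing defects in cell cycle control and DNA repair, serves as the test system; values reflect growth inhibition compared with vehicle.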

[6] = NCI Yeast Anticancer Drug Screen. Data for the bub3 strain (AID 167); conditions: S. cerevisiae bub3 mutant strain, stronger effect = higher value
Procedure, shortened: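 Yeast carrying a defined mutation is treated with each compound, and growth is compared with that of vehicle-exposed cells to give inhibition.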

[7] = NCI Yeast Anticancer Drug Screen. Data for the wt2 strain (AID 169);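 also: 0% = growth of vehicle-treated yeast cultures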; conditions: S. cerevisiae wt2 strain growth inhibition, stronger effect = higher value
Procedure, shortened: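 Treated yeast vs. vehicle-treated yeast: growth inhibition determined.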

[8] = NCI Yeast Anticancer Drug Screen. Data for the mlh1 strain (AID 171);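 also: 0% = growth of vehicle-treated control cultures of the same strain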; conditions: S. cerevisiae mlh1 strain growth inhibition, stronger effect = higher value
Procedure, shortened: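 A yeast strain with a defined genetic lesion serves as the test organism. Cultures receive compound or vehicle, and growth is measured.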

[9] = NCI Yeast Anticancer Drug Screen. Data for the sgs1 strain (AID 173);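 also: 0% = growth of vehicle-only control cultures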; conditions: S. cerevisiae sgs1 mutant, stronger effect = higher value
Procedure, shortened: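 A genetically defined yeast mutant is incubated with the test compound, and its growth is compared to that of the same strain given vehicle.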

[10] = NCI Yeast Anticancer Drug Screen. Data for the mlh1 rad18 strain (AID 175); conditions: S. cerevisiae mlh1 rad18 strain growth inhibition, stronger effect = higher value
Procedure, shortened: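 Steps: expose repair-defective yeast to compound; measure growth; express inhibition against vehicle-treated controls.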

[11] = NCI Yeast Anticancer Drug Screen. Data for the rad18 strain (AID 177); conditions: S. cerevisiae rad18 mutant growth inhibition, stronger effect = higher value
Procedure, shortened: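 Measured value is growth inhibition of a yeast strain bearing a DNA repair alteration, referenced to vehicle-treated cells.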

[12] = NCI Yeast Anticancer Drug Screen. Data for the wt1 strain (AID 149);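 also: 0% = growth of vehicle-treated wt1 cultures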; conditions: S. cerevisiae wt1 strain (SPY 50644) growth inhibition, stronger effect = higher value
Procedure, shortened: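 wt1 yeast, compound-treated; % growth inhibition vs vehicle control.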

[13] = NCI Yeast Anticancer Drug Screen. Data for the rad50EPP+ strain (AID 151);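 also: 0% = growth of vehicle-treated control cultures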; conditions: S. cerevisiae rad50 mutant strain, stronger effect = higher value
Procedure, shortened: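 Read-out is yeast growth inhibition relative to vehicle; cells used were the rad50EPP+ strain.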

[14] = NCI Yeast Anticancer Drug Screen. Data for the mgt1 strain (AID 153); conditions: S. cerevisiae mgt1 mutant growth inhibition, stronger effect = higher value
Procedure, shortened: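 Measured: inhibition of mgt1 yeast growth by compound, normalized to vehicle-treated cultures.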

[15] = NCI Yeast Anticancer Drug Screen. Data for the rad50 strain (AID 155);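 also: 0% = growth of vehicle-only cultures of the same strain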; conditions: S. cerevisiae rad50 strain growth inhibition, stronger effect = higher value
Procedure, shortened: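 Genetically altered yeast (DNA repair pathway); compound treatment; growth inhibition vs vehicle ctrl.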

[16] = at 5.0 µM (retest, dose inferred, filed as 0.5)
[17] = at 50.0 µM (retest, dose inferred, filed as 5.0)

Measured: growth inhibition

O=C1c2ccccc2C2CCC1c1ccccc12 (centres undefined)
inactive: [2]; at 1.2 µM -25% | [2]; at 3.7 µM -24% | [2]; at 11.0 µM -17% | [2]; at 33.0 µM -6% | [3]; [16] -15% | [3]; [17] -7% | [3]; at 50.0 µM 9.45% | [4]; at 1.2 µM 2% | [4]; at 3.7 µM -5% | [4]; at 11.0 µM 7% | [4]; at 33.0 µM 59% | [5]; [16] -19% | [5]; [17] 13% | [5]; at 50.0 µM 18.3% | [6]; at 1.2 µM -22% | [6]; at 3.7 µM -30% | [6]; [16] -32% | [6]; at 11.0 µM -33% | [6]; at 33.0 µM 33% | [6]; at 50.0 µM 7.05% | [7]; at 1.2 µM -1% | [7]; at 3.7 µM -11% | [7]; at 11.0 µM 4% | [7]; at 33.0 µM 0% | [8]; at 1.2 µM -3% | [8]; at 3.7 µM 6% | [8]; at 11.0 µM 14% | [8]; at 33.0 µM 28% | [9]; at 1.2 µM -12% | [9]; at 3.7 µM -18% | [9]; at 11.0 µM -18% | [9]; at 33.0 µM 18% | [10]; [16] -45% | [10]; [17] 26% | [10]; at 50.0 µM 10.6% | [11]; at 1.2 µM -40% | [11]; at 3.7 µM -30% | [11]; at 11.0 µM -38% | [11]; at 33.0 µM -26%
active: [1]; at 100.0 µM 98% | [2]; at 100.0 µM 97% | [4]; at 100.0 µM 98% | [6]; [17] 89% | [6]; at 100.0 µM 97% | [7]; at 100.0 µM 97% | [8]; at 100.0 µM 94% | [9]; at 100.0 µM 96% | [11]; at 100.0 µM 96%

CCC(C)/C(C)=N/NC(N)=O (centres undefined)
active: [10]; [17] 76%
inactive: [12]; at 1.2 µM 0% | [12]; at 3.7 µM 2% | [12]; at 11.0 µM 3% | [12]; at 33.0 µM 3% | [12]; at 100.0 µM 1% | [13]; at 1.2 µM -5% | [13]; at 3.7 µM -1% | [13]; at 11.0 µM -3% | [13]; at 33.0 µM -9% | [13]; at 100.0 µM -14% | [14]; at 1.2 µM 0% | [14]; at 3.7 µM -2% | [14]; at 11.0 µM 1% | [14]; at 33.0 µM 14% | [14]; at 100.0 µM 1% | [15]; at 1.2 µM 2% | [15]; at 3.7 µM 0% | [15]; [16] -7% | [15]; at 11.0 µM 0% | [15]; at 33.0 µM 0% | [15]; [17] 30% | [15]; at 50.0 µM 58.2% | [15]; at 100.0 µM 0% | [1]; at 1.2 µM -1% | [1]; at 3.7 µM 2% | [1]; [16] -3% | [1]; at 11.0 µM -1% | [1]; at 33.0 µM -3% | [1]; [17] -2% | [1]; at 50.0 µM 18.1% | [1]; at 100.0 µM 1% | [2]; at 1.2 µM -2% | [2]; at 3.7 µM 0% | [2]; at 11.0 µM 1% | [2]; at 33.0 µM 0% | [2]; at 100.0 µM 0% | [3]; [16] 5% | [3]; [17] 48% | [3]; at 50.0 µM 36.9% | [4]; at 1.2 µM -7% | [4]; at 3.7 µM 0% | [4]; at 11.0 µM 0% | [4]; at 33.0 µM -6% | [4]; at 100.0 µM -5% | [5]; [16] 5% | [5]; [17] 12% | [5]; at 50.0 µM 22.5% | [6]; at 1.2 µM -2% | [6]; at 3.7 µM -2% | [6]; [16] 8% | [6]; at 11.0 µM 0% | [6]; at 33.0 µM -3% | [6]; [17] 43% | [6]; at 50.0 µM 25% | [6]; at 100.0 µM -10% | [7]; at 1.2 µM 1% | [7]; at 3.7 µM 2% | [7]; at 11.0 µM 3% | [7]; at 33.0 µM 4% | [7]; at 100.0 µM 2% | [8]; at 1.2 µM 1% | [8]; at 3.7 µM 1% | [8]; at 11.0 µM 2% | [8]; at 33.0 µM 1% | [8]; at 100.0 µM 0% | [9]; at 1.2 µM 0% | [9]; at 3.7 µM 4% | [9]; at 11.0 µM 3% | [9]; at 33.0 µM 3% | [9]; at 100.0 µM 2% | [10]; [16] 1% | [10]; at 50.0 µM 68% | [11]; at 1.2 µM 1% | [11]; at 3.7 µM 0% | [11]; at 11.0 µM -7% | [11]; at 33.0 µM 3% | [11]; at 100.0 µM 5%

O=S(=O)(O)CC[S][Sn]([S]CCS(=O)(=O)O)([c]1ccccc1)[c]1ccccc1
inactive: [12]; at 1.2 µM -25% | [12]; at 3.7 µM 12% | [13]; at 1.2 µM -20% | [13]; at 3.7 µM -17% | [13]; at 11.0 µM -11% | [13]; at 33.0 µM -7% | [13]; at 100.0 µM -22% | [14]; at 1.2 µM -7% | [14]; at 3.7 µM 45% | [15]; at 1.2 µM -28% | [15]; at 3.7 µM 18% | [15]; [16] 22% | [1]; at 1.2 µM -21% | [1]; at 3.7 µM 11% | [1]; [16] 20% | [2]; at 1.2 µM -6% | [2]; at 3.7 µM 35% | [3]; [16] 3% | [4]; at 1.2 µM 20% | [4]; at 3.7 µM 20% | [5]; [16] 6% | [6]; at 1.2 µM -31% | [6]; at 3.7 µM 30% | [6]; [16] 46% | [7]; at 1.2 µM -34% | [7]; at 3.7 µM 8% | [8]; at 1.2 µM -35% | [8]; at 3.7 µM 11% | [9]; at 1.2 µM -12% | [9]; at 3.7 µM 32% | [10]; [16] 43% | [11]; at 1.2 µM -2% | [11]; at 3.7 µM 43%
active: [12]; at 11.0 µM 80% | [12]; at 33.0 µM 95% | [12]; at 100.0 µM 98% | [14]; at 11.0 µM 92% | [14]; at 33.0 µM 97% | [14]; at 100.0 µM 98% | [15]; at 11.0 µM 90% | [15]; at 33.0 µM 97% | [15]; [17] 97% | [15]; at 50.0 µM 88.5% | [15]; at 100.0 µM 97% | [1]; at 11.0 µM 81% | [1]; at 33.0 µM 97% | [1]; [17] 99% | [1]; at 50.0 µM 89.8% | [1]; at 100.0 µM 98% | [2]; at 11.0 µM 91% | [2]; at 33.0 µM 97% | [2]; at 100.0 µM 97% | [3]; [17] 95% | [3]; at 50.0 µM 91% | [4]; at 11.0 µM 72% | [4]; at 33.0 µM 96% | [4]; at 100.0 µM 98% | [5]; [17] 91% | [5]; at 50.0 µM 88.5% | [6]; at 11.0 µM 87% | [6]; at 33.0 µM 96% | [6]; [17] 96% | [6]; at 50.0 µM 87.8% | [6]; at 100.0 µM 97% | [7]; at 11.0 µM 89% | [7]; at 33.0 µM 98% | [7]; at 100.0 µM 97% | [8]; at 11.0 µM 89% | [8]; at 33.0 µM 95% | [8]; at 100.0 µM 96% | [9]; at 11.0 µM 88% | [9]; at 33.0 µM 96% | [9]; at 100.0 µM 97% | [10]; [17] 99% | [10]; at 50.0 µM 91.5% | [11]; at 11.0 µM 92% | [11]; at 33.0 µM 96% | [11]; at 100.0 µM 98%
